Measurements taken from PubChem BioAssay (NCATS).
Values without a mark were called inactive. Records with an inconclusive call do not appear. The source made the active and inactive calls. Unless noted, calls follow the shape of the dose curve; as a rule, active = well fitted activation curve with a large enough effect in the main read-out, with a control signal flat (not every such curve was filed as active); inconclusive = small, poorly fitted or top-dose-only effect, or effect the other way, or a change in a side signal; inactive = flat fitted curve, though single readings scatter.

Biological target: 3',5'-cyclic-AMP phosphodiesterase 4B (Homo sapiens) (UniProt Q07343)
Assay: qHTS Assay for Inhibitors of PDE-IV (AID 607); also: % of control where 0% means no effect
Settings: HEK293 ACTOne CNG channel cells, membrane potential fluorescence; series mostly up to 22.9 µM; activation (PDE inhibition): at the top concentration
Outline: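 ACTOne HEK293 cells carry a modified cAMP-gated CNG channel and express endogenous PDE4; plated 1000 cells/well, compounds up to 22.9 uM final. Membrane-potential dye fluorescence (ex 535/em 590) was read; parental cells received 10 uM forskolin + 100 uM RO 20-1724.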

Chain of 3',5'-cyclic-AMP phosphodiesterase 4B (Homo sapiens) (Q07343 whole entry, looked up): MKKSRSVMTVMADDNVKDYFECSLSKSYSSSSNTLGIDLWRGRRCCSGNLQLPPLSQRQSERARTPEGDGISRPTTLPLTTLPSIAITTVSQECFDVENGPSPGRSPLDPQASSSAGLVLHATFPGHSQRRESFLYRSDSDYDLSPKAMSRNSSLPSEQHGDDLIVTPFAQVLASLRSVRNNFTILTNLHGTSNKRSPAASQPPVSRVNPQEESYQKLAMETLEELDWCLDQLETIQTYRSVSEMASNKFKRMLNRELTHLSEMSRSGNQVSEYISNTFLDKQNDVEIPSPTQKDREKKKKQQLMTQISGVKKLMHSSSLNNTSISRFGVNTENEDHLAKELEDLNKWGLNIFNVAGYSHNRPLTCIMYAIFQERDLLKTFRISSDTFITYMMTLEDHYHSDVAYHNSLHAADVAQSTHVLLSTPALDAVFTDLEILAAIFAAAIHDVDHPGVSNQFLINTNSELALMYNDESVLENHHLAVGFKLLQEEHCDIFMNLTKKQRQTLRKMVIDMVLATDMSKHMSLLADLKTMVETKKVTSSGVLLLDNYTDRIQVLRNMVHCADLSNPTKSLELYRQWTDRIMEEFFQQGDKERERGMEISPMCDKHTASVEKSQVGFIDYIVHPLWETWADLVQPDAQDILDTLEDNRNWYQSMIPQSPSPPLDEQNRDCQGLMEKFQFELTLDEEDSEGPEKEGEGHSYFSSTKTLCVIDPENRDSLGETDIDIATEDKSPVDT

SMILES	activation (PDE inhibition)	outcome
Nc1ncnc2c1ncn2[C@@H]1O[C@@H](CO)[C@H](O)[C@H]1O	-6.95%	
CC(=O)c1ccc(S(=O)(=O)NC(=O)NC2CCCCC2)cc1		inactive
CCN(CC)CCOC(=O)c1ccc(N)cc1		inactive
NC(N)=Nc1nc(CSCC/C(N)=N/S(N)(=O)=O)cs1		inactive
COCCCCC(=NOCCN)c1ccc(C(F)(F)F)cc1		inactive
CCN(CC)CCNC(=O)c1ccc(N)cc1		inactive
CCN(CC)C(=O)c1ccc(O)c(OC)c1		inactive
COc1ccc2c3c1OC1C[C@@H](O)C=C[C@@]31CCN(C)C2 (stereo partly specified)	-3.17%	
O=c1cc(-c2ccccc2)oc2cc(O)cc(O)c12	12.8%	
O=C1NCC2(CCN(CCc3ccccc3)CC2)O1		inactive
NCCS	1.54%	
O=c1c(O)c(-c2ccc(O)cc2)oc2cc(O)cc(O)c12		inactive
O=c1cc(-c2ccc(O)cc2)oc2cc(O)cc(O)c12		inactive
COc1ccccc1N1CCN(CCCNc2cc(=O)n(C)c(=O)n2C)CC1		inactive
C[C@@H](O)[C@H]1C(=O)N2C(C(=O)O)=C(S[C@@H]3CN[C@H](C(=O)N(C)C)C3)[C@H](C)[C@H]12	4.03%	
C[N+](C)(C)CCCCCC[N+](C)(C)C		inactive

SMILES	activation (PDE inhibition)	outcome
O=C(O)CCc1nc(-c2ccccc2)c(-c2ccccc2)o1		inactive
O=C1NC(=O)C(c2ccccc2)(c2ccccc2)N1	-3.35%	
CCCCCCCCCCCC1=C(O)C(=O)C=C(O)C1=O	9.32%	
c1cc(-c2sc(-c3ccncc3)c(-c3ccncc3)c2-c2ccncc2)ccn1	6.11%	
O=c1c(-c2ccc(O)cc2)coc2cc(O)ccc12		inactive
CC1(C)CCC2=C(O1)c1ccccc1C(=O)C2=O	-3.81%	
CCCCC1C(=O)N(c2ccccc2)N(c2ccccc2)C1=O	19%	
CC(C)OC(=O)C(C)(C)Oc1ccc(C(=O)c2ccc(Cl)cc2)cc1	23%	
O=C1C[C@@H](c2ccc(O)cc2)Oc2cc(O)cc(O)c21	4.57%	
C[N+](C)(C)CC(=O)O	-7.65%	
COc1cccc(-c2cc(=O)c3ccccc3o2)c1N	1.41%	
CCCNC(=O)NS(=O)(=O)c1ccc(Cl)cc1		inactive
Clc1ccc(Cn2c(CN3CCCC3)nc3ccccc32)cc1	18.2%	
CCN1CCC[C@H]1CNC(=O)c1cc(S(N)(=O)=O)ccc1OC	-5.1%	
O=c1cc(-c2ccccc2)oc2cc(O)c(O)c(O)c12	-1.69%	
CC(=O)CCCCn1c(=O)c2c(ncn2C)n(C)c1=O		inactive

Tested on: not listed separately
Assay: Cellular Toxicity (caspase-3) HepG2 (AID 654; active = well fitted activation curve with a large enough effect; also: potency is read from the fitted curve at half-maximal effect;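 as to caspase-3 activation: cells exposed to compound for 16 hours before reading; 0% = DMSO alone and 100% = caspase signal from 100 µM tamoxifen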)
Settings: HepG2 caspase-3 activation, luminescence; series mostly up to 92.2 µM; caspase-3 activation: at the top concentration
Outline: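 Caspase 3/7 activation in HepG2 is measured as rising luminescence after a 16 hr treatment at 37 °C. Values are scaled between DMSO basal and 100 uM tamoxifen, and AC50 is fitted with the Hill equation.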

SMILES	caspase-3 activation	Potency
CC(=O)c1ccc(S(=O)(=O)NC(=O)NC2CCCCC2)cc1	-0.341%	
CC/C(=C(\c1ccccc1)c1ccc(OCCN(C)C)cc1)c1ccccc1		50.1 µM (active)
CCn1cc(C(=O)O)c(=O)c2ccc(C)nc21	-0.262%	
O=c1[nH]cnc2c1ncn2[C@H]1CC[C@@H](CO)O1	0.125%	
O=c1c(O)c(-c2ccc(O)cc2)oc2cc(O)cc(O)c12	-1.7%	
O=c1cc(-c2ccc(O)cc2)oc2cc(O)cc(O)c12	-2.37%	
O=C(O)c1cc(O)c2c(c1)C(=O)c1cccc(O)c1C2=O	-0.813%	
O=C1NC(=O)C(c2ccccc2)(c2ccccc2)N1	1.01%	
CC1=C(/C=C/C(C)=C/C=C/C(C)=C/C(=O)Nc2ccc(O)cc2)C(C)(C)CCC1		31.6 µM (active)
O=c1c(-c2ccc(O)cc2)coc2cc(O)ccc12	-3.15%	
CCCCC1C(=O)N(c2ccccc2)N(c2ccccc2)C1=O	0.251%	
O=C(O)Cc1cccc2ccccc12	0.313%	
CN(C)CCC(c1ccccc1)c1ccccn1 (stereo unspecified)	-0.162%	
CC(=O)O[C@]1(C(C)=O)CC[C@H]2[C@@H]3C=C(Cl)C4=CC(=O)[C@@H]5C[C@@H]5[C@]4(C)[C@H]3CC[C@@]21C	0.103%	
CCCNC(=O)NS(=O)(=O)c1ccc(Cl)cc1	0.752%	

Tested on: not listed separately
Assay: Cellular Toxicity (caspase-3) Jurkat (AID 655; active = well fitted activation curve with a large enough effect;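 also: cells exposed to compound for 16 h at 37 °C before reading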)
Settings: Jurkat caspase-3 activation, luminescence, DMSO = 0%, tamoxifen = 100%; at 92.2 µM (top of the series)
Outline: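 Caspase 3/7 activation is scored as increased luminescence in Jurkat cells cultured with compound for 16 hours in complete medium. AC50 values come from Hill fits of qHTS concentration-response data normalized to DMSO and 100 uM tamoxifen controls.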

SMILES	caspase-3 activation
CC(=O)c1ccc(S(=O)(=O)NC(=O)NC2CCCCC2)cc1	0.00348%
CCn1cc(C(=O)O)c(=O)c2ccc(C)nc21	0.304%
O=c1[nH]cnc2c1ncn2[C@H]1CC[C@@H](CO)O1	3.7%
O=c1c(O)c(-c2ccc(O)cc2)oc2cc(O)cc(O)c12	1.17%
O=c1cc(-c2ccc(O)cc2)oc2cc(O)cc(O)c12	8.24%
O=C(O)c1cc(O)c2c(c1)C(=O)c1cccc(O)c1C2=O	-6.3%
O=C1NC(=O)C(c2ccccc2)(c2ccccc2)N1	1.33%
CC1=C(/C=C/C(C)=C/C=C/C(C)=C/C(=O)Nc2ccc(O)cc2)C(C)(C)CCC1	-0.319% (active)
O=c1c(-c2ccc(O)cc2)coc2cc(O)ccc12	-7.71%
CCCCC1C(=O)N(c2ccccc2)N(c2ccccc2)C1=O	0.354%
O=C(O)Cc1cccc2ccccc12	1.08%
CN(C)CCC(c1ccccc1)c1ccccn1 (stereo unspecified)	1.03%
CC(=O)O[C@]1(C(C)=O)CC[C@H]2[C@@H]3C=C(Cl)C4=CC(=O)[C@@H]5C[C@@H]5[C@]4(C)[C@H]3CC[C@@]21C	11.6%
CCCNC(=O)NS(=O)(=O)c1ccc(Cl)cc1	-0.0991%
